Data as given in PubChem BioAssay (NCATS).
Inconclusive results are not listed. Entries that show only a call come without a potency. The source made the active and inactive calls. Calls follow the shape of the dose curve; as a rule, active = well fitted curve in the direction sought with a large enough effect; inconclusive = small, poorly fitted or top-dose-only effect, or another doubt; inactive = no such curve, though single readings can be large; an effect the other way counts as inactive or inconclusive.

Key:
[1] = qHTS of pediatric cancer cell lines to identify multiple opportunities for drug repurposing: Primary screen for BT-37 cells (AID 1347094); also: series mostly up to about 57 µM
How it was run: (§1)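 Cells plated at 500-1,000/well in growth medium, compounds added after 5 h. MIPE tested at 11 points (from 0.78 nM), NPC at 8 points (from 0.59 nM). CellTiter-Glo luminescence after 48 h; concentration-response curves from primary screen.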

[2] = qHTS of pediatric cancer cell lines to identify multiple opportunities for drug repurposing: Primary screen for U-2 OS cells (AID 1347096); also: nearly all actives have a fitted effect of over 50% in size
How it was run: (§2)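 Cells (500-1,000/well) rested 5 h, then received compounds for 48 h; metabolically active cells were measured by CellTiter-Glo luminescence. Final concentrations spanned up to 46 µM (MIPE, 11-point) or 0.59 nM-46 µM (NPC, 8-point) in primary screens, 11-point in follow-ups.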

[3] = qHTS of pediatric cancer cell lines to identify multiple opportunities for drug repurposing: Primary screen for SK-N-SH cells (AID 1347098); also: nearly all actives have a fitted effect of over 65% in size; also: potency is read from the fitted curve at half-maximal effect
How it was run: as §2

[4] = qHTS of pediatric cancer cell lines to identify multiple opportunities for drug repurposing: Primary screen for NB1643 cells (AID 1347099); also: nearly all actives have a fitted effect of over 50% in size; also: potency is read from the fitted curve at half-maximal effect
How it was run: as §1

[5] = qHTS of pediatric cancer cell lines to identify multiple opportunities for drug repurposing: Primary screen for BT-12 cells (AID 1347101); also: nearly all actives have a fitted effect of over 25% in size; also: potency is read from the fitted curve at half-maximal effect
How it was run: as §2

[6] = qHTS of pediatric cancer cell lines to identify multiple opportunities for drug repurposing: Primary screen for Rh18 cells (AID 1347102); also: nearly all actives have a fitted effect of over 65% in size
How it was run: as §2

[7] = qHTS of pediatric cancer cell lines to identify multiple opportunities for drug repurposing: Primary screen for Saos-2 cells (AID 1347097); also: nearly all actives have a fitted effect of over 40% in size
How it was run: as §1

[8] = qHTS of pediatric cancer cell lines to identify multiple opportunities for drug repurposing: Primary screen for LAN-5 cells (AID 1347100); also: potency is read from the fitted curve at half-maximal effect
How it was run: as §2

[9] = qHTS of pediatric cancer cell lines to identify multiple opportunities for drug repurposing: Primary screen for OHS-50 cells (AID 1347103); also: nearly all actives have a fitted effect of over 40% in size; also: potency is read from the fitted curve at half-maximal effect
How it was run: as §2

[10] = qHTS of pediatric cancer cell lines to identify multiple opportunities for drug repurposing: Primary screen for NB-EBc1 cells (AID 1347095)
How it was run: as §1

| SMILES | Potency [1] | Potency [2] | Potency [3] | Potency [4] | Potency [5] | Potency [6] | Potency [7] | Potency [8] | Potency [9] | Potency [10] |
| --- | --- | --- | --- | --- | --- | --- | --- | --- | --- | --- |
| O=C1c2ccccc2C(=O)C1C(=O)C(c1ccccc1)c1ccccc1 | inactive | inactive | inactive | inactive | inactive | inactive | – | – | – | – |
| [N-]=[N+]=CC(=O)OC[C@H](N)C(=O)O | inactive | inactive | inactive | inactive | inactive | inactive | inactive | inactive | inactive | – |
| COc1cccc([C@@]2(O)CCCC[C@@H]2CN(C)C)c1 | inactive | inactive | inactive | inactive | inactive | inactive | inactive | – | inactive | – |
| COc1cc(OC)c(OC)cc1C=O | inactive | inactive | inactive | inactive | inactive | inactive | inactive | – | inactive | – |
| Nc1ccccc1C(=O)O | inactive | inactive | inactive | inactive | inactive | inactive | inactive | – | inactive | – |
| CCCCC/C=C\C/C=C\C/C=C\C/C=C\CCCC(=O)NCC(=O)O | inactive | inactive | inactive | inactive | inactive | inactive | – | inactive | inactive | – |
| O=C(O)CCCc1ccc(N(CCCl)CCCl)cc1 | – | inactive | inactive | inactive | inactive | inactive | inactive | – | – | – |
| O=C(CCCN1CCC2(CC1)C(=O)NCN2c1ccccc1)c1ccc(F)cc1 | – | inactive | inactive | inactive | – | inactive | – | – | – | inactive |
| O=c1c(C2CC(c3ccc(-c4ccc(Br)cc4)cc3)Cc3ccccc32)c(O)sc2ccccc12 (stereo not given) | – | inactive | – | 10.6 µM (active) | – | inactive | – | 10.6 µM (active) | – | – |
| O=C(Nc1ccc(Br)cc1)c1cc(Br)cc(Br)c1O | – | – | 34.4 µM (active) | 9.44 µM (active) | 27.6 µM (active) | inactive | – | – | 21.9 µM (active) | – |
| C[C@]12CCC(=O)C=C1CC[C@@H]1[C@@H]2CC[C@]2(C)C(=O)CC[C@@H]12 | inactive | inactive | inactive | inactive | inactive | inactive | inactive | – | – | – |
| C[C@]12CCC(=O)C=C1CC[C@@H]1[C@@H]2CC[C@@]2(C)[C@H]1CC[C@]2(C)O | inactive | inactive | inactive | inactive | – | inactive | – | – | – | – |
| CC(C)=CC1C(C(=O)OCN2C(=O)C3=C(CCCC3)C2=O)C1(C)C (stereo not given) | inactive | inactive | – | – | – | inactive | – | – | inactive | – |
| C[C@]12CC[C@H]3[C@@H](CCC4=CC(=O)CC[C@@H]43)[C@@H]1CC[C@@H]2OC(=O)CCC1CCCCC1 | – | inactive | inactive | inactive | inactive | inactive | – | – | – | – |
| C[C@]12CC[C@H]3[C@@H](CC[C@@]45O[C@H]4C(O)=C(C#N)C[C@]35C)[C@H]1CC[C@H]2O | inactive | inactive | 12.1 µM (active) | 13.2 µM (active) | – | inactive | – | 16.6 µM (active) | inactive | – |
